The results in this text go back to PubChem BioAssay (NCI).

About 83,000 compounds went through this panel and 20% of them were active in at least one assay; those are over-represented in the sample as a whole.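 Interpretation: 100, growth as untreated; towards 0, rising growth inhibition; 0, no net growth; 0 to -100, cell death. Compounds scoring below 10 were considered active.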 Activity calls are given as the source filed them.

The test system of the test is K-562 leukemia. The test can be described thus: NCI-60 one-dose screen, 48 h (100 = growth as untreated, 0 = no growth, -100 = all killed). Particulars: 10 µM.
On to `O=S(=O)(NCCCNc1nccc(-c2c(-c3ccc(F)cc3)nc3sccn23)n1)c1ccc2ccccc2c1`, for which the growth was 3.75% (active).

`O=C(Nc1cccc(-n2cc(-c3ccncc3)c(-c3ccc(O)c(Cl)c3)n2)c1)c1ccc(Cl)c(Cl)c1`: the growth is 30.1% (inactive).

Consider `Cc1ccc(C)c(C(O)(c2cc(C)ccc2C)C2(O)CCCCC2)c1`, for which the growth is 87.3% (inactive).

Turning to `O=C(/C=C/c1cc2ccccc2[nH]c1=O)c1ccc2c(c1)OCO2`, the growth was 87.4% (inactive).

`O=C(Nc1cccc(-n2cc(-c3ccncc3)c(-c3ccc(O)c(Cl)c3)n2)c1)Nc1ccc(Cl)c(Cl)c1`: the growth is 5.72% (active).

As to `O=C(Nc1ccc(OS(=O)(=O)c2ccccc2)cc1)C12CC3CC(CC(C3)C1)C2`, the growth was 13% (inactive).

As for `COc1ccc(-c2nn(-c3cccc(NC(=O)Nc4ccc(Cl)c(C(F)(F)F)c4)c3)cc2-c2ccncc2)cc1Cl`, the growth is 15.4% (inactive).

Regarding `COc1ccc(-c2nn(-c3cccc(NC(=O)c4ccc(Cl)c(Cl)c4)c3)cc2-c2ccncc2)cc1Cl`, the growth is 36.3% (inactive).

`CCOC(=O)CCC(NC(=O)c1ccc(N)cc1)C(=O)OCC` (configuration not stated): the growth is 112% (inactive).

Regarding `O=C(Nc1ccccc1)Nc1cccc(-n2cc(-c3ccncc3)c(-c3ccc(O)c(Cl)c3)n2)c1`, the growth was 24.4% (inactive).

Consider `O=S(=O)(NCCNc1nccc(-c2c(-c3ccc(F)cc3)nc3sccn23)n1)c1ccc2ccccc2c1`, for which the growth was 54.6% (inactive).

As to `O=C(Nc1cccc(-n2cc(-c3ccncc3)c(-c3ccc(O)c(Cl)c3)n2)c1)c1cc(C(F)(F)F)cc(C(F)(F)F)c1`, the growth is 35.9% (inactive).
